Source: the supplement of paper PMC10127200
Where a name gives a salt, the structure may show the parent alone.

Assays:
Test in all cases: Euclidean distance of Cell Painting phenotypic profile (signed KS, 77 features) to DMSO centroid (dimensionless distance); higher = stronger phenotypic change vs DMSO (phenoactivity)
Details in all cases: 48 h; 5 or 10 uM (library dependent)
[1] = tested on: 786-O
In short: (§1)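 At 10 or 5 uM, as set by the library, and 0.1% DMSO final, compounds were applied for 48 h to five cancer lines and one healthy fibroblast line. Stained cells were imaged confocally at 20X in 9 fields per well, and Harmony extracted 77 features scored as signed Kolmogorov-Smirnov statistics against vehicle wells on the same plate. Profiles underwent plate-position correction, correlation weighting and replicate averaging at the top dose. Phenoactivity is the Euclidean distance from each such profile to the median vehicle profile.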

[2] = tested on: A549
In short: as §1

[3] = tested on: DU145
In short: as §1

[4] = tested on: FB
In short: as §1

[5] = tested on: HEPG2
In short: as §1

[6] = tested on: OVCAR4
In short: as §1

Structure (SMILES)	Euclidean distance [1]	Euclidean distance [2]	Euclidean distance [3]	Euclidean distance [4]	Euclidean distance [5]	Euclidean distance [6]
O=C(CBr)N1CC([N+](=O)[O-])([N+](=O)[O-])C1	0.949	1.3	0.88	0.833	0.776	0.926
COc1cc(-n2c(=S)[nH]c3ccccc3c2=O)c(Cl)cc1Cl [Mdivi-1]	1.11	1.02	0.97	1.3	0.841	0.792
C[C@H]1CCC/C=C/[C@@H]2C[C@H](O)C[C@H]2[C@H](O)/C=C/C(=O)O1 [Brefeldin A]	3.77	3.61	4.53	4.79	4.54	3.85
CNC(C)Cc1ccccc1OC (centres undefined) [Methoxyphenamine Hydrochloride]	0.913	1.83	0.725	1.38	0.34	2.5
CN1C(=O)COc2c(C(=O)NC3CN4CCC3CC4)cc(Cl)cc21 (centres undefined) [Azasetron HCl]	0.735	0.632	0.582	0.666	0.533	0.74
O=P1(N(CCCl)CCCl)NCCCO1 (centres undefined) [Cyclophosphamide Monohydrate]	1.18	0.863	1.62	0.969	2.05	1.07
CC(NC(C)(C)C)C(=O)c1cccc(Cl)c1 (centres undefined) [Amfebutamone (Bupropion) HCl]	1.39	0.604	0.844	0.936	0.484	1.02
O=c1[nH]c2ccccc2n1CCCN1CCC(n2c(=O)[nH]c3cc(Cl)ccc32)CC1 [Domperidone]	1.75	1.18	2.1	1.14	0.776	1.67
Nc1ccncc1 [4-Aminopyridine]	1.38	0.626	0.961	0.938	0.429	0.946
CC(CCc1ccccc1)NC(C)C(O)c1ccc(O)cc1 (centres undefined) [Nylidrin Hydrochloride]	1.45	1.2	1.38	1.11	1.29	1.34
Cc1cccc(Cc2c[nH]cn2)c1C [Detomidine HCl]	1.46	0.895	1.16	0.994	1.89	1.34
NCC1(CC(=O)O)CCCCC1 [Gabapentin HCl]	0.807	0.703	0.806	0.665	0.483	0.892
c1cc2c(cc1[C@H]1OC[C@H]3[C@@H]1CO[C@@H]3c1ccc3c(c1)OCO3)OCO2 [Sesamin]	1.03	0.791	0.678	1.13	2.07	1.1
CC[C@@H]1/C=C/C=C/C[C@H](C)[C@H](O)[C@](C)(O)C(=O)[C@H](C)[C@@H](O)[C@H](C)C(=O)[C@H](C)[C@@H](O)[C@H](C)/C=C/C(=O)O[C@H]2[C@@H](C)[C@@H](CC1)O[C@@]1(CC[C@@H](C)[C@@H](C[C@H](C)O)O1)[C@@H]2C [Oligomycin A]	1.81	2.18	1.46	0.998	3.19	1.22
COc1ccc(OC)c(C(O)C(C)N)c1 (centres undefined) [Methoxamine HCl]	0.732	0.76	1.03	1.08	0.595	1.41
N[C@@H]1C[C@H]1c1ccccc1 [Tranylcypromine (2-PCPA) HCl]	1.2	1.52	1.36	2.02	1.47	1.76
CNC(=O)Oc1cccc2ccccc12 [Carbaryl]	1.83	1.3	0.843	0.842	0.501	1.03
C[C@]12CC[C@H](O)CC1=CC[C@@H]1[C@@H]2CC[C@]2(C)C(=O)CC[C@@H]12 [Dehydroepiandrosterone (DHEA)]	0.908	0.827	1.46	1.11	1.12	1.16
CN1CCc2cc3c(cc2C1C1OC(=O)c2c1ccc1c2OCO1)OCO3 (single isomer, unassigned; (+)) [(+)-Bicuculline]	1.27	0.94	0.878	0.836	0.778	1.48
C[C@@]12N[C@@H](Cc3ccccc31)c1ccccc12 [(-)-MK 801 Maleate]	1	1.63	1.84	3.8	1.69	4.43
O=c1c2ccccc2[se]n1-c1ccccc1 [Ebselen]	1.37	1.48	1.01	1.16	0.769	1.42
C/C(=C\c1csc(C)n1)[C@@H]1C[C@@H]2O[C@@H]2CCC[C@H](C)[C@H](O)[C@@H](C)C(=O)C(C)(C)[C@@H](O)CC(=O)O1 [Epothilone A]	3.01	2.89	4.3	2.5	2.34	3.02
O=C(O[C@H]1C[C@H]2CC[C@@H](C1)[N+]21CCCC1)C(O)(c1ccccc1)c1ccccc1 [Trospium chloride]	0.712	0.693	0.879	0.927	0.66	1.39
C#C[C@]1(O)CC[C@H]2[C@@H]3CCC4=CC(=O)CC[C@]4(C)[C@H]3CC[C@@]21C [Ethisterone]	1.07	0.836	1.58	0.721	0.747	1.06
